PubChem BioAssay (EPA / NIEHS)
Active and inactive are the calls of the source. How the source made its calls: active means hit-call score of the fitted dose curve at least 0.9, where 1 is the maximum; inactive means score below 0.9.

Experiment: ATG_NFI_CIS: Attagene CIS-FACTORIAL HepG2 Assay for human Nuclear Factor I (NFI) (AID 2282989)
Details: HepG2 cis-regulatory reporter, NFI response element transcription; actives raise or lower the signal
Procedure: ATG_CIS is a cell-based, multiplexed-readout assay that uses HepG2, a human liver cell line, with measurements taken at 24 hours after chemical dosing in a 24-well plate.ATG_NFI_CIS is one of 52 assay component(s) measured or calculated from the ATG_CIS assay. It is designed to make measurements of mRNA induction, a form of inducible reporter, as detected with fluorescence intensity signals by Reverse transcription polymerase chain reaction (RT-PCR) and Capillary electrophoresis technology.Data from the assay component ATG_NFI_CIS was analyzed into 1 assay endpoint. This assay endpoint, ATG_NFI_CIS, was analyzed with bidirectional fitting relative to DMSO as the negative control and baseline of activity. Using a type of inducible reporter, measures of mRNA for gain or loss-of-signal activity can be used to understand the reporter gene at the transcription factor-level as they relate to the gene NFIA. Furthermore, this assay endpoint can be referred to as a primary readout, because this assay has produced multiple assay endpoints where this one serves a reporter gene function. To generalize the intended target to other relatable targets, this assay endpoint is annotated to the dna binding intended target family, where the subfamily is nuclear factor I.
Human liver HepG2 cells are transiently transfected with multiple reporter transcription units (MRTUs) in 6-well plates using FuGene 6 reagent (Roche; 3 ml FuGene/1 mg DNA). The MRTU constructs are regulated by a cis-regulating element (promoter). […] A major difference between the CIS and TRANS system is that in CIS activities of endogenous TFs are measured, whereas the TRANS assay evaluates changes in activities of exogenous, chimeric NR-Gal4 proteins. […] At the end of 24 hour incubation, total RNA was isolated using TriZol reagent (Invitrogen). The isolated RNA is then reverse-transcribed using oligo(dT) primer and Mo-MLV reverse transcriptase (Invitrogen) with DNAse I (Ambion) treatment for 30 min. The one-tenth of the produced cDNA was amplified by PCR using Taq DNA polymerase (Invitrogen) and two reporter sequence-specific primers. The PCR products were fluorescently labeled by primer extension with 6-arboxyfluorescein (6-FAM) 5'-labeled reporter sequence-specific primer (2 min at 95 C, 20 s at 68 C and 10 min at 72 C) and these products were digested with 5U of HpaI (New England Biolabs) for 2h at 37 C. The fragments were purified using Qiaquick PCR columns (Qiagen), analyzed on an ABI 3130xL genetic analyzer (Applied Biosystems) with peak positions identified by using a set of X-rhodamine (ROX)-labeled MapMarker1000 molecular weight standards (BioVentures). The raw capillary electrophoresis data was processed using Attagraph software (Attagene).

Row | SMILES | outcome | AC50
1 | Cc1ccc2c(c1)OCC(=O)CO2 | inactive | –
2 | O=C(Cl)C(F)(F)C(F)(F)C(F)(F)C(F)(F)C(F)(F)C(F)(F)C(F)(F)F | inactive | –
3 | Cc1cccc(C)n1 | inactive | –
4 | C[C@]12CC[C@H]3C(=CCc4cc(O)ccc43)[C@@H]1CCC2=O | inactive | –
5 | CO[Si](C)(CCC(F)(F)C(F)(F)C(F)(F)C(F)(F)C(F)(F)C(F)(F)F)OC | inactive | –
6 | O=C(O)C(F)(F)C(F)(F)C(F)(F)C(F)(F)C(F)(F)C(F)(F)C(F)F | inactive | –
7 | CC(=O)C=O | inactive | –
8 | CC(=O)CCC(C)C | inactive | –
9 | CCCCCCCC/C=C\CCCCCCCC(=O)OCC(O)CO (stereo not given) | inactive | –
10 | OCC(O)CC(F)(F)C(F)(F)C(F)(F)C(F)(F)C(F)(F)C(F)(F)C(F)(F)C(F)(F)F (stereo not given) | inactive | –
11 | O=C(c1ccccc1)c1ccc(O)cc1O | inactive | –
12 | CC(C)Nc1ccc(NC(C)C)c2c1C(=O)c1ccccc1C2=O | inactive | –
13 | OCC(O)CC(F)(F)C(F)(F)C(F)(F)C(F)(F)F (stereo not given) | inactive | –
14 | CC(=O)c1ccccc1N | inactive | –
15 | CCCCCCCCCCCCCC[P+](CCCC)(CCCC)CCCC | – | 1.24 µM (active)
16 | OC(O)C(F)(F)C(F)(F)F | inactive | –
17 | CCOCN(C(=O)CS(=O)(=O)O)c1c(C)cccc1CC | inactive | –
18 | O=C(O)C(F)(F)C(F)(F)C(F)(F)C(=O)O | inactive | –
19 | CCC(C)CO (stereo not given) | inactive | –
20 | OCCCCl | inactive | –

Row | SMILES | outcome | AC50
21 | N#CCCOCCC#N | inactive | –
22 | O=C1c2ccccc2C(=O)c2c(Cl)cccc21 | inactive | –
23 | CCC/C=C/CO | inactive | –
24 | NC(=O)C(F)(F)C(F)(F)C(F)(F)C(F)(F)C(F)(F)C(F)(F)C(F)(F)F | inactive | –
25 | OCC(F)(F)C(F)(F)C(F)(F)CO | inactive | –
26 | OCC(F)(F)C(F)(F)C(F)(F)C(F)(F)C(F)(F)C(F)(F)C(F)(F)C(F)(F)CO | inactive | –
27 | Cc1cc(O)c(C(C)(C)C)cc1C(C)(C)C | inactive | –
28 | Cc1ccc(O)cn1 | inactive | –
29 | Brc1ccccn1 | inactive | –
30 | CC(C)(C)c1cc(CCC(=O)OCC(COC(=O)CCc2cc(C(C)(C)C)c(O)c(C(C)(C)C)c2)(COC(=O)CCc2cc(C(C)(C)C)c(O)c(C(C)(C)C)c2)COC(=O)CCc2cc(C(C)(C)C)c(O)c(C(C)(C)C)c2)cc(C(C)(C)C)c1O | inactive | –
31 | CCN=c1cc2oc3cc(NCC)c(C)cc3c(-c3ccccc3C(=O)OCC)c-2cc1C | – | 17.5 µM (active)
32 | Cc1cc(C)c(O)c(C(C)(C)C)c1 | inactive | –
33 | COC(F)(C(F)F)C(F)(F)F (stereo not given) | inactive | –
34 | CC(C)(C)C(=O)C1C(=O)c2ccccc2C1=O | inactive | –
35 | NCC(F)(F)C(F)(F)C(F)(F)C(F)(F)C(F)(F)C(F)(F)F | inactive | –
36 | Oc1ccc(C2(c3ccc(O)c(C4CCCCC4)c3)CCCCC2)cc1C1CCCCC1 | – | 8.18 µM (active)
37 | CC(C)CCCC(C)CCO (stereo not given) | inactive | –
38 | CCN(CC)c1ccc(C=O)cc1 | inactive | –
39 | O=c1cccc[nH]1 | inactive | –
40 | CC1=CC2C3C=CC(C3)C2C1C (stereo not given) | – | 100 µM (active)
